Nrf2 block: inhibitors of Nrf2 signaling | A549 ARE-Fluc reporter, luciferase luminescence, 18-24 h | Potency, µM (top dose mostly 46 µM), without a hit: top-dose activity change, negative = inhibition, usual class: inhibitors | actives 2.1% (n = 360,000) | AID 504444; note: % is set by controls: 0 for no effect and ±100 for the full control effect; nearly all actives have a fitted effect of over 60% in size
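A549 ARE_Fluc cells, 5000/well, 5% FBS OPTI-MEM; compounds in dose-response, 18-24 h at 37 °C/5% CO2; CellTiter-Fluor viability read (Ex 405/Em 525), then BugLite luciferase luminescence = Nrf2 activity.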
ATXN2 expr inh: ATXN2 expression inhibition. Potency, µM (top dose mostly 57 µM), without a hit: top-dose activity change, negative = inhibition, actives largely listed as inhibitors. actives 0.72% (n = 360,000). AID 1745845. HEK-293 ATXN2-luciferase reporter, luminescence, 24 h; note: % is set by controls: 0 for no effect and ±100 for the full control effect; nearly all actives have a fitted effect of over 55% in size
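qHTS (up to 57 uM final) was run with 24 h compound exposure of reporter cells at 37 °C. Each well was multiplexed: SteadyGlo luminescence measured ATXN2-luciferase expression after a fluorogenic Gly-Phe-AFC viability readout (25 uM final).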
TGFb inhibitor: TGF-b pathway inhibition; actives 1.2% (n = 410,000); HepG2 CAGA-GFP TGF-b/SMAD3 reporter, GFP fluorescence, 18 h; TGF-beta stimulated, 500 pg/mL final; Potency, µM (doses to about 46.1 µM), for the others: top-dose activity, negative = inhibition, actives largely listed as inhibitors; note: % is set by controls: 0 for no effect and ±100 for the full control effect; nearly all actives have a fitted effect of over 65% in size
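HEPG2 CAGA-GFP cells (1000/well, DMEM with 1% FBS) were pre-incubated 2 h at 37 degrees C, given compound by pin tool, then stimulated with TGF-beta at 500 pg/mL final for 18 h before per-cell GFP fluorescence imaging.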
HepG2 tox-1: counter-screen for TGF-b inhibitors: cytotoxicity in HepG2 cells. HepG2 CAGA-GFP viability, ATP luminescence, 18 h. Potency, µM (titrated, usually from 46.1 µM), inactives show at the highest dose activity change, negative = cytotoxicity, actives largely listed as cytotoxic. actives 0.76% (n = 410,000). AID 588856
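CellTiter-Glo luminescence gave cytotoxicity after 18 hours at 37 degrees C. The cells were HepG2 CAGA-GFP in 1% FBS DMEM, stimulated with 500 pg/mL TGF-beta after compound addition. %Activity was normalised to no-cell wells (complete cell-killing) and DMSO (no toxicity), and curves were fitted and classified.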
ATXN viability: cell viability loss in ATXN counter-screen; S2 cells (HEK-293 line with an ATXN2-luciferase reporter) viability, CellTiter-Fluor protease fluorescence, 24 h; Potency, µM (highest dose often 56.7 µM), most hits filed as cytotoxic; actives 0.49% (n = 400,000); note: nearly all actives have a fitted effect of over 40% in size
A549 tox-1: kills or reduces viability of A549 cells in Nrf2 counter-screen | A549 ARE-Fluc cells, CellTiter-Fluor viability, 18-24 h | Potency, µM (series often up to 46 µM), inactives show top-dose activity change, negative = cytotoxicity, usual class: inhibitors | actives 0.16% (n = 390,000); note: % is set by controls: 0 for no effect and ±100 for the full control effect
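A549 ARE_Fluc cells in 5% FBS OPTI-MEM were exposed to compounds in concentration-response for 18-24 h at 37 deg C. Viability was read by CellTiter-Fluor fluorescence (Ex 405/Em 525) after 30 min, before the luciferase read.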
FLuc enzyme inh: blocks purified firefly luciferase in Nrf2 counterscreen; shares compounds with Nrf2 block; purified firefly luciferase, luminescence inhibition; Potency, µM (highest dose often 57.5 µM), without a hit: at the top dose activity change, negative = inhibition, actives largely listed as inhibitors; actives 4% (n = 1,400); AID 720522; note: % is set by controls: 0 for no effect and ±100 for the full control effect; nearly all actives have a fitted effect of over 65% in size
Target sequence (P08659 whole entry, looked up): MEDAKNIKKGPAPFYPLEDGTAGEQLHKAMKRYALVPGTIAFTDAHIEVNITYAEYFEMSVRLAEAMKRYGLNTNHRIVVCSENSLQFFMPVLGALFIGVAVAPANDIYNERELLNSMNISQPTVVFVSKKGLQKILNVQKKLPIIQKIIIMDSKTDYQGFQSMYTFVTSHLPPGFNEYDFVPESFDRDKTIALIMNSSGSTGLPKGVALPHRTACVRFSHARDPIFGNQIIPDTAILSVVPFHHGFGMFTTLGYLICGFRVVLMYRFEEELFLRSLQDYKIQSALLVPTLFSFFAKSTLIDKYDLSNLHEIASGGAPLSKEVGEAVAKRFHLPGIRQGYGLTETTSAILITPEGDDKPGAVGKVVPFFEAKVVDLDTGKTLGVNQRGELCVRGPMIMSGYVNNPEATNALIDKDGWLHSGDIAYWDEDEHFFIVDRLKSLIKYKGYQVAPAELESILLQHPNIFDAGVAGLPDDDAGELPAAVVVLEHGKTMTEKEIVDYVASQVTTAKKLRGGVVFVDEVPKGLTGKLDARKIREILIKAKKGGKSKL
A549 tox-2: counter-screen for Nrf2 inhibitors: cytotoxicity in A549 ARE cells. actives 2% (n = 1,400). A549 ARE-Fluc cells, cytotoxicity counterscreen. shares compounds with Nrf2 block. Potency, µM (top dose mostly 46.1 µM), for the others: at the highest dose activity change, negative = cytotoxicity, hits mostly inhibitors. AID 720523;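 note: cells exposed to compounds for 18 to 24 hours; % is set by controls: 0 for no effect and ±100 for the full control effect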
ARE-Fluc inh: reduces Nrf2 ARE reporter signal in A549 cells. shares compounds with Nrf2 block. A549 ARE-firefly luciferase reporter, luminescence. Potency, µM (doses to about 46.1 µM), inactives show top-dose activity change, negative = inhibition, actives largely listed as inhibitors. actives 74% (n = 1,400). AID 720524; note: % is set by controls: 0 for no effect and ±100 for the full control effect; nearly all actives have a fitted effect of over 65% in size
TGFb CAGA inh: TGF-b pathway inhibition, cherry-pick retest. shares compounds with TGFb inhibitor. HepG2 CAGA-GFP TGF-b reporter, GFP fluorescence, 18 h; cells stimulated with TGF-beta, 500 pg/mL. Potency, µM (doses to about 46.1 µM), for inactives: at the highest dose activity, negative = inhibition, most hits filed as inhibitors. actives 63% (n = 1,600). AID 720534; note: % is set by controls: 0 for no effect and ±100 for the full control effect; nearly all actives have a fitted effect of over 65% in size
HepG2 tox-2: toxic to HepG2 cells in TGF-b counterscreen; shares compounds with TGFb inhibitor; HepG2 CAGA-GFP viability, ATP luminescence, 18 h; cells stimulated with TGF-beta, 500 pg/mL; Potency, µM (highest dose often 46.1 µM), for the others: at the highest dose activity, negative = cytotoxicity, most hits filed as inhibitors; actives 27% (n = 1,600); note: % is set by controls: 0 for no effect and ±100 for the full control effect; nearly all actives have a fitted effect of over 70% in size
TGFb CCL64 inh: TGF-b inhibition, CCL64 orthogonal assay; Potency, µM (highest dose often 46.1 µM), for inactives: top-dose activity, negative = inhibition, usual class: inhibitors; CCL64 CAGA-GFP reporter, TGF-b stimulated, GFP fluorescence, 18 h; shares compounds with TGFb inhibitor; actives 41% (n = 1,600); note: nearly all actives have a fitted effect of over 65% in size
TGFb COP inh: blocks TGF-b signaling in HepG2 COP reporter. shares compounds with TGFb inhibitor. HepG2 COP-GFP TGF-b reporter, GFP fluorescence, 18 h; cells stimulated by added recombinant TGF-beta. actives 3% (n = 1,600). Potency, µM (highest dose often 46.1 µM), for the others: at the highest dose activity, negative = inhibition, usual class: inhibitors; note: nearly all actives have a fitted effect of over 70% in size
Active calls of the source: *; i = inactive; ? = inconclusive; . = not tested or not shown; [ ] = dose if it differs, or a comment. An excerpt weighted towards active compounds, which were near 3.8% of everything screened. Calls come from the whole dose curve; as a rule, active = well fitted curve in the direction sought with a large enough effect; inconclusive = small, poorly fitted or top-dose-only effect, or another doubt; inactive = no such curve, though single readings can be large; an effect the other way counts as inactive or inconclusive. Potency is the fitted concentration of half-maximal effect.

SMILES	Nrf2 block	ATXN2 expr inh	TGFb inhibitor	HepG2 tox-1	ATXN viability	A549 tox-1	FLuc enzyme inh	A549 tox-2	ARE-Fluc inh	others
O=C(Cn1c(=O)oc2cc(S(=O)(=O)N3CCCCCC3)ccc21)NCc1ccccc1Cl	.	.	?	-43.1%	.	-21.5%	.	.	.
CC(=O)OC1C(=O)OCC23CCC4(C)OC4C2OC2CC(OC(=O)C=CC=CC(=O)OCCC1C)C3(C)C21CO1 (stereo unspecified)	0.0164µM*	?	-63.0%	-25.6%	0.0299µM*	.	3.4%	.	0.0116µM*
CCCCCCCn1c(=O)c(C(=O)Nc2cnccn2)c(O)c2ccccc21	4.11µM*	?	-20.7%	4.3%	i	?	1.4%	?	.
CC12CC[C@H]3[C@@H](CCC4(O)C[C@H](O)CCC34/C=N/NC(=O)c3ccccc3F)C1(O)CCC2C1=CC(=O)OC1 (stereo partly specified)	9.2µM*	?	2.4%	-27.2%	?	-24.5%	-10.2%	?	11.6µM*
COc1cc2c(ccc3c4cc(OC)c(OC)cc4c[n+](C)c23)cc1O	?	?	-0.7%	5.6%	i	-11.2%	.	.	.
Cc1ccc(-c2cc(-c3ccccc3)cc(-c3ccccc3)[n+]2-c2ccc(C(=O)O)cc2)cc1	4.7%	4.7%	17.9%	-3.0%	i	1.7%	.	.	.
CCC1(O)C(=O)OCc2c1cc1n(c2=O)Cc2cc3cc(O)ccc3nc2-1 (stereo unspecified)	2.31µM*	-74.1%	?	1.0%	.	14.4%	-7.9%	11.9%	0.411µM*
CC1COC2(c3ccccc3Cl)c3cc(Cl)ccc3NC(=O)CN12 (stereo unspecified)	.	3.9%	.	.	i	.	.	.	.
CCC(=O)N1CC(=O)Nc2ccc(C)cc2C1c1ccc(F)cc1 (stereo unspecified)	2.3%[9.27 µM]	3.0%	19.4%	1.4%	i	0.1%	.	.	.
COc1ccc(-c2c3c(nc4sc5c(Cl)nc(C)nc5c24)CCC3)cc1	1.7%	-32.4%	3.0%	1.4%	?	-0.8%	.	.	.
Oc1c(Cl)cc(Cl)cc1CN1CCN(Cc2ccccc2)CC1	.	-9.4%	7.4%	0.7%	i	-0.3%	.	.	.
N[C@H](CO)Cc1ccccc1	-7.3%	-7.7%	0.2%	-4.8%	i	-3.6%	.	.	.
Cc1cc(NC(=O)c2cc(-c3cccc(Cl)c3)on2)nn1Cc1ccc(Cl)cc1	2.59µM*	.	1.2%	-4.8%	.	-3.2%	-2.4%	-14.1%	20.6µM*
CC12CCC(O)CC1CCC1C2CCC2(C)C(C3=CC(=O)OC3)CCC12O (stereo unspecified)	0.411µM*	0.844µM*	3.98µM*	-33.3%	?	?	1.3%	?	0.259µM*	TGFb CAGA inh=16.4µM*;HepG2 tox-2=2.59µM*;TGFb CCL64 inh=1.3µM*;TGFb COP inh=55.7%
CCOC(=O)c1cc(-c2ccccc2)n(CCCC(=O)Nc2ccc(C)c(C)c2)c1C	.	.	?	-23.9%	.	-11.4%	.	.	.
Cc1ccc(-c2cc(-c3ccc(C)cc3)[n+](-c3ccc(C(=O)O)cc3)c(-c3ccc(C)cc3)c2)cc1	9.1%	-0.5%	8.8%	-13.1%	i	0.6%	.	.	.
Cc1cc(N2CCCCC2)nc2ccc(NC(=O)/C=C/c3ccc(OC(C)C)cc3)cc12	?	-10.3%	?	-23.1%	i	-9.2%	.	.	.
CCCCCn1c(=O)c(C(=O)Nc2cnccn2)c(O)c2ccccc21	4.61µM*	-27.3%[11.3 µM]	?	5.5%	i	?	1.1%	?	5.8µM*
C[C@H]1CN([C@@H](C)CO)C(=O)c2cccc(NC(=O)c3ccc(-c4nccs4)cc3)c2O[C@@H]1CN(C)C(=O)Nc1cccc2ccccc12	-11.2%	-2.3%	13.2%	-1.1%	i	-8.9%	.	.	.
COc1ccc(CN2CCN(C(=O)Cn3c(=O)oc4cc(Cl)ccc43)CC2)c(OC)c1OC	2.91µM*	.	?	-21.7%	?	?	-1.2%	-8.9%	?
CC1=CC2OC3CC4OC(=O)C=CC=CC(C(C)O)OCC(O)C(C)CC(=O)OCC2(CC1O)C4(C)C31CO1 (stereo unspecified)	0.058µM*	-68.7%	-106.6%	4.3%	?	.	-12.6%	.	0.0517µM*	TGFb CAGA inh=0.0411µM*;TGFb CCL64 inh=0.0291µM*;TGFb COP inh=-1.3%
Cc1oc(-c2ccccc2Cl)nc1CN1C(=O)CN=C(c2ccccc2)c2cc(Cl)ccc21	?	?	-0.9%	4.9%	.	?	.	.	.

Screens from PubChem BioAssay.
